FXIa inh mix – blocks human factor XIa in pooled compound mixtures. inhibition, % at 5 µM. P03951. 62,000 tested, 0.19% active. purified FXIa, fluorogenic substrate;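 further: each value is inhibition by a whole ten-compound pool holding the compound; 0% = enzyme with no mixture and 100% = wells lacking enzyme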
MMP-13 inhibitor – inhibitors of human MMP13; MMP-13 fTHP FRET cleavage, Mca fluorescence; P45452; inhibition, % at 4 µM; 65,000 tested, 0.07% active;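 active means inhibition above the mean of compound-free control plate wells plus 3 SD, cut at about 14% in these data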;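 further: 0% = DMSO wells and 100% = wells with reference MMP-13 inhibitor after basal subtraction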
WNV protease inh – blocks West Nile virus NS2B-NS3 protease activity | 65,000 tested, 0.18% active | WNV NS2B-NS3 protease, fluorogenic substrate Ex360/Em465; stronger effect = lower value | AID 577 | z-score (concentration not given with the values); in the data active means z-score below about -3
MT1-MMP txn act – activates MT1-MMP transcription. HT1080 MT1-MMP promoter luciferase reporter, luminescence, overnight; stronger effect = higher value. 86,000 tested, 0.16% active. activation factor at 10 µM. AID 750;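 active means activation factor of at least 2 for MT1-MMP transcription at 10 µM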
Ec RNAP inh – inhibitors of Escherichia coli RNA polymerase. P0A8V2. E. coli RNA polymerase, fluorescence transcription assay. inhibition, %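 (tested at 10 µM)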. 62,000 tested, 0.2% active; in the data active means inhibition above about 20%;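 further: 0% = enzyme without compound and 100% = no enzyme blank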
FXIIa mix inh – blocks human factor XIIa in pooled compound mixtures; purified FXIIa, fluorogenic substrate; inhibition, % at 5 µM; 62,000 tested, 0.2% active; AID 684;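 further: 0% = enzyme without compound and 100% = no enzyme blank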
Target sequence (P00748 20-372 limits assumed): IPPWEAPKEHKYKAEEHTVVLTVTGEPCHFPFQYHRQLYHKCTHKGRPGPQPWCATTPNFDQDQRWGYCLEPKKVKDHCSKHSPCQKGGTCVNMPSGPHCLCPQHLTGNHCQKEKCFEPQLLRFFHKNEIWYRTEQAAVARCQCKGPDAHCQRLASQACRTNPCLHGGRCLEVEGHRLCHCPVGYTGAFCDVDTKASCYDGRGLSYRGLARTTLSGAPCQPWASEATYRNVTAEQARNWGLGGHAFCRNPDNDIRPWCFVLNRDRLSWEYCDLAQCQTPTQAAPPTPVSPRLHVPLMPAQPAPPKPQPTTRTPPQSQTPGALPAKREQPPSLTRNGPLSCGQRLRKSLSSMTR
Target sequence (P00748 373-615 limits assumed): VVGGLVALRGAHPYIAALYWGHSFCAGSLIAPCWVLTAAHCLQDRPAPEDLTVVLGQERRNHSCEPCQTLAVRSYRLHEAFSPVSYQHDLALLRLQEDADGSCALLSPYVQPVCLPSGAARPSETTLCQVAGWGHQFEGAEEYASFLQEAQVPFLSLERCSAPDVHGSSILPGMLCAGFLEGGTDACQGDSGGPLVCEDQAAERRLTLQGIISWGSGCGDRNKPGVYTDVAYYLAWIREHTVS
Numbers without * were called inactive; i = inactive; x = not tested or not shown. Shown are actives, neighbours in structure and some others; about 0.69% of the full set was active somewhere. Unless noted, no stated cut-off is given here; in the data, active means inhibition above about 20% (passing the limit was not always enough); inactive means the rest.

SMILES | FXIa inh mix | MMP-13 inhibitor | WNV protease inh | MT1-MMP txn act | Ec RNAP inh | FXIIa mix inh
COc1ccc(C(=O)c2oc3ccccc3c2N)cc1 | 3.4 | -2.0 | -0.35 | 2.3* | -6.6 | 1.1
Cc1ccc(NC(=O)C2CCN(S(=O)(=O)c3cccc4nonc34)CC2)nc1 | 5.5 | 0.7 | -4.84* | 1.2 | 3.5 | 0.7
Cc1cc(=O)c2n(Cc3ccccc3Cl)nc[n+]2[nH]1 | 5.4 | -2.4 | 0.5 | 1.3 | 56.6* | 4.0
Cc1nc2nc(-c3ccccc3)nn2c(C)c1Cl | 4.1 | 1.5 | -1.42 | 2.2* | 5.5 | 8.7
Cc1nn(-c2ccccc2)c2sc(C(=O)OC3CCOC3=O)cc12 (stereo unspecified) | 5.7 | -97.6 | -3.5* | 1 | -9.7 | 9.9
Cc1nc2ccccn2c1P(=O)(N1CCCCC1)N1CCCCC1 | 6.3 | -7.4 | 1.17 | 1.1 | -3.0 | 20.5*
O=CN(Cc1ccco1)C1(C(=O)NC2CCCCC2)CCCCC1 | 9.2 | -4.0 | -0.25 | 1.3 | 7.2 | 32.8*
Cc1ccc(CNC(=O)C2(C)Oc3ccccc3NC2=O)cc1 (stereo unspecified) | x | x | x | 0.9 | x | x
Nc1nnc(SCC(=O)N2CCN(Cc3ccccc3)CC2)s1 | x | x | x | 1.1 | x | x
CC1=C(C(=O)OCc2ccccc2)C(c2ccccc2OC(=O)c2ccc(I)cc2)NC(=O)N1CCCC(=O)O (stereo unspecified) | x | x | x | 1.1 | x | x
O=C(CSc1nc2ccccc2o1)Nc1ccccc1N1CCCCCC1 | 38.0* | 3.2 | 0.91 | 1.2 | 4.1 | 1.7
CCC(=O)Nc1ccc(S(=O)(=O)N2CCN(c3ccc(F)cc3)CC2)cc1 | x | x | x | 1.1 | x | x
O=C(O)c1ccccc1-c1nc2ccccc2c(=O)[nH]1 | 9.4 | -0.8 | -0.26 | 1.3 | -0.3 | 12.6
Cc1cccc(N2CCN(C(=O)CCn3c(=S)[nH]c4cc5c(cc4c3=O)OCO5)CC2C)c1 (stereo unspecified) | 4.7 | 2.1 | -0.73 | 1.1 | 1.7 | 44.7*
COC(=O)c1ccc(CSc2nnc(SCc3ccc(C(=O)OC)o3)s2)o1 | 11.1 | -0.7 | -3.49* | 1.1 | 14.5 | 6.4
Cc1nc2nc(-c3ccc(Cl)cc3)nn2c(C)c1Cl | x | x | x | 1.7 | x | x
Cc1ccc(Cl)cc1NC(=O)c1ocnc1C | -5.3 | -2.1 | -3.37* | 1.1 | 6.0 | 3.0
N#Cc1cn(-c2ccccc2)nc1-c1ccc2c(c1)OCCO2 | -6.7 | -21.8 | -0.34 | 1.5 | 8.2 | -18.2
Cc1ccsc1/C=N/Nc1nc(Cl)c(Cl)cc1Cl | x | x | x | 1.8 | x | x
COC(=O)[C@@]1(Cc2ccccc2)[C@H]2c3cc(C(=O)N4CCCC4)n(CCN4CCNC4=O)c3C[C@H]2CN1C(=O)c1ccccc1 | x | x | x | 1.1 | x | x
COC(=O)C1=C(CCc2ccccc2)NC(=O)NC1c1cccc([N+](=O)[O-])c1 (stereo unspecified) | x | x | x | 1.1 | x | x
CC1(C(=O)NC2CCCC2)CCC(=O)N1Cc1ccccc1Cl (stereo unspecified) | x | x | x | 1.1 | x | x
COc1ccc(Br)cc1/C=c1\sc2nc(-c3ccco3)nn2c1=O | -1.1 | -2.6 | -3.01* | 1.1 | -0.3 | 10.1
CCn1c(SCC(=O)Nc2ccc3c(c2)c2ccccc2n3CC)nnc1-c1ccco1 | 2.8 | 8.2 | -3.01* | 0.9 | 10.2 | -2.3
c1ccc(-c2n[nH]c(-c3ccccn3)n2)cc1 | x | x | x | 1.1 | x | x
SMILES | FXIa inh mix | MMP-13 inhibitor | WNV protease inh | MT1-MMP txn act | Ec RNAP inh | FXIIa mix inh
CC(NC(=O)c1cc2ccccc2o1)C(=O)O (stereo unspecified) | 7.5 | 6.3 | -0.02 | 1.1 | 44.2* | -1.4
Cc1ccc(C2=NN3C(C2)c2ccccc2OC32C(=O)Nc3ccccc32)cc1 (stereo unspecified) | x | x | x | 2* | x | x
CCC(C)Nc1c2c(nc3c(-c4ccccc4)c(C)nn13)CCC2 (stereo unspecified) | x | x | x | 1.1 | x | x
Cc1cc(N)n(-c2ccccc2)n1 | -5.9 | x | -0.82 | x | 2.7 | 8.6
CCc1cc(C(=O)OC)c(NC(=O)CC2NCCNC2=O)s1 (stereo unspecified) | 3.2 | 2.3 | -0.33 | 1 | 6.3 | 5.0
COCCN=C1OC(=O)N2C(=O)C3=C4[C@@H](C[C@H]5C(=O)N(CC(=O)OC)C(=O)[C@H]5[C@H]4[C@@]12Cc1ccccc1)[C@H]1C(=O)N(CC(=O)OC)C(=O)[C@H]1[C@H]3C | x | x | x | 1.2 | x | x
Cc1ccccc1NC(=O)c1ocnc1C | 6.2 | 7.2 | 1.93 | 1.1 | 4.5 | 7.5
CNCC(O)COc1ccccc1 (stereo unspecified) | x | x | x | 1.1 | x | x
COC(=O)c1cccc(NC(=O)c2cccs2)c1C | x | x | x | 1.1 | x | x
Cc1cc(N2CCC(C(=O)NC3CCCCC3)CC2)nc(-c2ccccc2)n1 | -11.8 | -0.6 | -4.82* | 1.1 | 4.1 | -16.2
COCCN1C(=O)c2ccccc2C(C(=O)NCCCN2CCCC2)C1c1c[nH]c2ccccc12 (stereo unspecified) | 37.0* | 6.0 | 1.64 | 1.2 | -1.8 | 7.6
O=C(CCn1c(=S)[nH]c2cc3c(cc2c1=O)OCO3)N1CCc2ccccc2C1 | x | x | x | 0.9 | x | x
CC(C)C(NC(=O)c1ccccc1NC(=O)c1ccco1)C(=O)O (stereo unspecified) | 11.8 | -11.5 | -0.64 | 1.1 | 5.2 | -2.3
COc1ccc(Nc2oc(-c3ccc(Cl)cc3)nc2C#N)cc1 | x | x | x | 2.2* | x | x
CC(=O)N(Cc1ccco1)C1(C(=O)NC2CCCC2)CCCCC1 | x | x | x | 1.2 | x | x
C=CCOC(=O)C1=C(C)Nc2nc3ccccc3n2C1c1ccncc1 (stereo unspecified) | 5.8 | -0.1 | -3.09* | 1.2 | 6.8 | 6.4
COCCN1Cc2cccc(C(=O)Nc3cccnc3)c2C1=O | -2.5 | 0.1 | 0.2 | 1 | 6.5 | 5.1
O=Cc1cn(-c2ccccc2)nc1-c1ccc2c(c1)OCCO2 | x | x | x | 2* | x | x
O=C(O)CSC1=NCCN1 | -4.2 | 0.8 | -0.35 | 1.2 | x | -19.3
CCOC(=O)c1c(C)oc2c1c(/C=N/c1ccccn1)c(O)c1ccccc12 | 9.2 | -0.5 | 0.52 | 1.4 | 7.9 | 69.1*
COc1ccc(F)cc1S(=O)(=O)NC1CCCC1 | x | x | x | 1.1 | x | x
Cc1cc(-c2cc(N)n(-c3ccccc3)n2)c(C)n1C1CCCC1 | 5.2 | 1.2 | 0.48 | 2* | 4.1 | -1.6
Cc1cc(C(=O)OCC(=O)NCCCN2CCCC2=O)c2ccccc2n1 | x | x | x | 1.1 | x | x
O=C(c1cccs1)N1CCN(C(=O)c2ccco2)c2ccccc2C1 | 2.1 | -0.8 | -4.82* | 1.1 | 3.8 | 5.3
CCC(=O)Nc1cc(C)c(NC(=O)C23CC4CC(CC(C4)C2)C3)cn1 | 3.2 | -7.1 | -0.68 | 1.1 | 3.2 | 2.5
Oc1ccc(C2Nc3cccc4cccc(c34)N2)c(O)c1 | x | x | x | 1 | x | x
COc1ccccc1C1CC(c2cccs2)=Nc2ccccc2S1 (stereo unspecified) | x | x | x | 2.1* | x | x

Source: PubChem BioAssay (several laboratories)
